From PubChem BioAssay (NCI) come the findings set out here.

This is part of a sample that, as a whole, favours compounds with a hit. Of some 79,000 tested, about 15% had one in any assay. The source made the active and inactive calls. Rule as the data show it: active = growth inhibition above about 70%; inactive = the rest.

The assay in a line: NCI Yeast Anticancer Drug Screen. Data for the mgt1 strain (AID 153). The settings on record: S. cerevisiae mgt1 mutant growth inhibition; at 33.0 µM; hits give high values. Put shortly:
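Yeast mgt1 strain (DNA repair/cell-cycle alteration panel) exposed to compounds; growth inhibition measured relative to vehicle-treated controls.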
On to `C/C(=N\NC(=S)SCc1ccccc1)c1ccccn1`, for which the growth inhibition is 96% (active).
Next, `CC[C@@]1(O)C(=O)OCc2c1cc1n(c2=O)Cc2cc3c(N)cccc3nc2-1`: 2% (inactive).
Next, `CN(C)c1ccc(Sc2ccc3nc(N)nc(N)c3c2)cc1`: -11% (inactive); `CC(=O)OCCOCNC(=S)N/N=C(\C)c1cnccn1`: 53% (inactive); `COc1ccc(C2c3cc4c(cc3OC(C)(O)C2C)OCO4)c(OC)c1` (centres undefined): -2% (inactive).
Next, `COc1cc(C2SCC(=O)N2c2ccc(-c3ccc(-n4c(-c5ccccc5)nc5ccccc5c4=O)cc3)cc2)cc(OC)c1OC` (centres undefined): -3% (inactive); `COc1ccc(Br)c(C(=O)Sc2nnnn2-c2cccc(Cl)c2)c1`: 30% (inactive); `O=C(NNc1ccnc2cc(Cl)ccc12)/C(=C\c1ccccc1Cl)NC(=O)c1ccccc1`: 61% (inactive).
As to `CSC(=S)Nc1cccc(C)n1`, the growth inhibition is 16% (inactive).
Take `O=C(/C=C\c1ccc(Cl)cc1Cl)c1cccs1`: the growth inhibition was 2% (inactive).
The figure for `COc1ccc(-c2cn(-c3ccc(I)cc3)c3ncnc(N)c23)cc1` is 2% (inactive).
Next, `CN(C)c1ccc(C(C#N)=C(C#N)C#N)cc1`: -4% (inactive).
Next, `COc1cc(/C=C2\CCc3ccccc3C2=O)cc(OC)c1OC`: 6% (inactive); `CC(C)/C(Cl)=N\OC(=O)Nc1cccc(Cl)c1`: -26% (inactive).
Turning to `CC1(C)[C@@H]2CC[C@]1(C)[C@H](OC(=O)CSC#N)C2`, the growth inhibition was 90% (active).
The figure for `NNC(=O)CCc1ccc2ccc3ccccc3c2c1` is -4% (inactive).
On to `COc1ccc(/C(C)=N/OC(=O)c2c(-c3ccccc3Cl)noc2C)cc1CN1CCOCC1`, for which the growth inhibition is 36% (inactive).
The figure for `C=CC(C)(O)CCC1C(=C)C(O)CC2C(C)(C)CCCC12C` (centres undefined) is 14% (inactive).
Next, `S=C(Nc1ccc(Cl)c(Cl)c1)SCc1ccc2c(c1)OCO2`: 99% (active).
Next, `COc1cc(C2C3=C(COC3=O)Oc3cc4c(cc32)OCO4)ccc1O` (centres undefined): -5% (inactive).
In the case of `S=C(Nc1ccc(Cl)cc1)SC1CCCCC1`, the growth inhibition is 98% (active).
On to `Nc1nc(-c2cccnc2)cc(-c2cc(-c3cccnc3)nc(N)n2)n1`, for which the growth inhibition was -1% (inactive).
The figure for `COC1=CC(=O)C2C(C1=O)C(c1ccc(Cl)cc1)[C@@H]2C` (some centres undefined) is 99% (active).
Next, `c1ccc(-c2nc3cccnc3s2)cc1`: -10% (inactive); `O=[N+]([O-])c1cc(CCl)ccc1CCl`: 90% (active).
As to `COc1ccc(/C=C2\SC(=S)N(/C=C/c3nc4ccccc4[nH]c3=O)C2=O)cc1OC`, the growth inhibition is 76% (active).
Regarding `CCCN(CCC)CC(O)c1cc(-c2ccc(Cl)cc2)nc2c(C)c(Cl)ccc12` (centres undefined), the growth inhibition was 98% (active).
Next, `O=C(Nc1ccccc1)OCCc1ccc(Cl)c(Cl)c1`: 14% (inactive); `CC(O)C(O)C(O)C(/C=N\Nc1ccccc1)=N/Nc1ccccc1` (centres undefined): 47% (inactive).
Take `C#CCCCc1ccccc1`: the growth inhibition is 16% (inactive).
The figure for `CC(=O)Cc1ccc[cH-]1.[Fe+2].c1cc[cH-]c1` is 11% (inactive).
In the case of `Cc1cc(I)ccc1N`, the growth inhibition was 93% (active).
Next, `FC(F)(F)c1cc(NC(=S)N2c3ccccc3-n3cccc3C2c2cccnc2)cc(C(F)(F)F)c1` (centres undefined): -36% (inactive); `CC(C)(CN1CCCCC1)C(=O)CC(SCCS(=O)(=O)O)c1ccc(Br)cc1` (centres undefined): 21% (inactive); `C[Si](C)(C)CNC(=O)OCc1ccccc1`: -4% (inactive).
Next, `CC(C(=O)N1C(=O)N(C(=O)[C@H](C)C(O)c2ccccc2)[C@H](c2ccccc2)[C@H]1c1ccccc1)[C@@H](O)c1ccccc1` (some centres undefined): 25% (inactive).
Turning to `Oc1cccc2c(Cl)ccnc12`, the growth inhibition was 95% (active).
The figure for `O=C1C=CC(=C(c2ccccc2)c2ccccc2)c2ccccc21` is -1% (inactive); for `S=C(S)NN1CCOCC1` it is 21% (inactive).
